Bioassay records deposited in PubChem by Sanford-Burnham Center for Chemical Genomics.
CYP2C19 activ – human CYP2C19 activators, primary screen, biochemical, luminescence | Cytochrome P450 2C19 (Homo sapiens), P33261 | recombinant CYP2C19, luciferin-H EGE luminescence; hits give high values; 0 = fully inhibited enzyme, 1 = untreated enzyme | activation factor at 5 µM | 96,000 tested, under 10 active | AID 1025, 2008;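 active = activation factor of at least 2 at 5 µM in the primary screen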;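 also: 0 = wells with 2.5 mM tranylcypromine and 1 = vehicle-only wells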
Target sequence (P33261 whole entry, looked up): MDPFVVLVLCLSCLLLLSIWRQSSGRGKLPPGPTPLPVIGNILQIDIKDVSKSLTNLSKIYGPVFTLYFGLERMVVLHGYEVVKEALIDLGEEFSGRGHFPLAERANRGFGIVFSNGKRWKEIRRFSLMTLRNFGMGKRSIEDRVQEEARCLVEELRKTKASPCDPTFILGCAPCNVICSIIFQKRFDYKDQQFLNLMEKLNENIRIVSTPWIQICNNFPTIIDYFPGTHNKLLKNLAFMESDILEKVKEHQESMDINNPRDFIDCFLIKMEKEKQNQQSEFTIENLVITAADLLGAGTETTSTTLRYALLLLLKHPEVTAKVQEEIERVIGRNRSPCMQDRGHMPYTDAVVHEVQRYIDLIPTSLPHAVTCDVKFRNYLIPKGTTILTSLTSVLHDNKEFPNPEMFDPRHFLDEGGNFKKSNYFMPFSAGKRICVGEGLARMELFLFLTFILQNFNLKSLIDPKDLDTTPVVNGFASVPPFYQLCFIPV
CYP2C19 inh – blockers of cytochrome P450 2C19 activity – biochemical, luminescence, ADME assay, primary screen; inhibition, % at 5 µM; hit rate 21% among 96,000; P33261; CYP2C19 Supersomes, luciferin-H EGE luminescence, 30 min;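 active = CYP2C19 inhibition above a set limit at 5 µM in the primary screen, cut at about 50% in these data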;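 also: plate controls were negative control wells for no effect and 2.5 mM tranylcypromine positive control for full effect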
CYP2C9 inh – blockers of cytochrome P450 2C9 activity – biochemical, luminescence, ADME assay, primary screen | P11712 | CYP2C9 Supersomes, luciferin-H conversion | inhibition, % at 5 µM | hit rate 20% among 96,000 | AID 777, 2007;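 active = blocking of liver enzyme CYP2C9 beyond about 50% at 5 µM, limit read from the data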
PLAP activator – PLAP enzyme activators, biochemical, luminescence, HTS. activation fold at 20 µM. purified PLAP enzyme, luminescent substrate read-out; hits give high values. hit rate 1.2% among 96,000. Alkaline phosphatase, placental type (Homo sapiens), P05187; in the data active = activation fold above about 2
CYP2C9 activ – human CYP2C9 activators, primary screen, biochemical, luminescence. activation factor at 5 µM. hit rate 1.4% among 96,000. AID 1024, 2008. Cytochrome P450 2C9 (Homo sapiens), P11712. recombinant CYP2C9, luciferin-H conversion; hits give high values; factor 1 = untreated enzyme, 0 = blocked;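 active = activation factor of 2 or more for CYP2C9 at a 5 µM dose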;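 also: 0 = sulfaphenazole-blocked wells and 1 = vehicle-only wells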
* marks the source's active call; other numbers are inactive results. This is a sample that favours compounds with a hit; in the whole collection about 31% have one here.

CCOc1ccc(CNc2ccc3c(c2)nc(C)n3C)cc1 was read as CYP2C19 activ 0.6, CYP2C19 inh 38, CYP2C9 inh 9, PLAP activator 0.9 and CYP2C9 activ 0.9.
CN1C(=O)C(O)(CC(=O)c2cccc(-n3cccc3)c2)c2ccccc21 (configuration not stated) was read as CYP2C19 activ 0.9, CYP2C19 inh 12, CYP2C9 inh 9, PLAP activator 1.1 and CYP2C9 activ 0.9.
CC(=O)Nc1cccc(Oc2cc(C#N)c(C#N)cc2N2CCCCCC2)c1 was read as CYP2C19 activ 0, CYP2C19 inh 96*, CYP2C9 inh 100*, PLAP activator 1.7 and CYP2C9 activ 0.
For CCC(C(=O)OC)n1cnc2c(nnn2-c2cccc(Cl)c2)c1=O (configuration not stated) the results were CYP2C19 activ 0.8, CYP2C19 inh 23, CYP2C9 inh 28, PLAP activator 1.1 and CYP2C9 activ 0.7.
Screening O=C(Nc1nccs1)C1Cc2ccccc2CN1S(=O)(=O)c1ccc(F)cc1 (configuration not stated) returned CYP2C19 activ 0.4, CYP2C19 inh 61*, CYP2C9 inh 35, PLAP activator 1 and CYP2C9 activ 0.6.
c1ccc(-c2ccc(-n3ccnc3)cc2)cc1 was read as CYP2C19 activ 0, CYP2C19 inh 99*, CYP2C9 inh 90*, PLAP activator 0.7 and CYP2C9 activ 0.1.
For O=C(Nc1ccc(N2CCOCC2)cc1)c1cccc(S(=O)(=O)N2CCC(Cc3ccccc3)CC2)c1 the results were CYP2C19 activ 0.5, CYP2C19 inh 46, CYP2C9 inh 64*, PLAP activator 1.1 and CYP2C9 activ 0.4.
`S=c1[nH]nc(C2CCCCC2)n1/N=C/c1cccs1` gave CYP2C19 activ 0.8, CYP2C19 inh 20, CYP2C9 inh 11, PLAP activator 1.1 and CYP2C9 activ 0.9.
`CCCS(=O)(=O)N1CCC(C(=O)NCCc2ccc(C)cc2)CC1` gave CYP2C19 activ 1, CYP2C19 inh 2, CYP2C9 inh 6, PLAP activator 0.8 and CYP2C9 activ 0.9.
`COc1cccc(Nc2nc(-c3cccc(N4C(=O)c5ccccc5C4=O)c3)cs2)c1` gave CYP2C19 activ 0.7, CYP2C19 inh 26, CYP2C9 inh 62*, PLAP activator 1 and CYP2C9 activ 0.4.
For CCN(CC)c1ccc(NC(=O)c2cccc(F)c2)c(C)c1 the results were CYP2C19 activ 1, CYP2C19 inh 4, CYP2C9 inh -92, PLAP activator 1 and CYP2C9 activ 1.9.
Screening O=C(c1cn[nH]c1)c1cc(F)ccc1O returned CYP2C19 activ 0.9, CYP2C19 inh 8, CYP2C9 inh -7, PLAP activator 0.9 and CYP2C9 activ 1.1.
`COc1ccc(N2CC(C(=O)Nc3ccc(S(=O)(=O)Nc4nc(C)cc(C)n4)cc3)CC2=O)cc1` (configuration not stated) gave CYP2C19 activ 1.1, CYP2C19 inh -7, CYP2C9 inh -7, PLAP activator 1.2 and CYP2C9 activ 1.1.
Screening O=C(CCNS(=O)(=O)c1ccc2c(c1)CCC(=O)N2)NCc1ccc2c(c1)OCO2 returned CYP2C19 activ 1, CYP2C19 inh 0, CYP2C9 inh 41, PLAP activator 1.1 and CYP2C9 activ 0.6.
O=C(Nc1cccc(S(=O)(=O)N2CCOCC2)c1)c1ccco1 was read as CYP2C19 activ 0.3, CYP2C19 inh 75*, CYP2C9 inh -8, PLAP activator 1.1 and CYP2C9 activ 1.1.
`N#CCN1CCN(CCC(=O)Nc2ccc(OCc3ccccc3)cc2)CC1` gave CYP2C19 activ 0.9, CYP2C19 inh 8, CYP2C9 inh 6, PLAP activator 1.4 and CYP2C9 activ 0.9.
Screening CCOc1ccccc1C(=O)Nn1c(C2CCC2)nc2ccccc2c1=O returned CYP2C19 activ 0.8, CYP2C19 inh 17, CYP2C9 inh 49, PLAP activator 0.9 and CYP2C9 activ 0.5.
O=C(Nc1cccc(Cl)c1)c1ccc2c(=O)n3c(nc2c1)CCCCC3 was read as CYP2C19 activ 0.7, CYP2C19 inh 26, CYP2C9 inh 63*, PLAP activator 0.8 and CYP2C9 activ 0.4.
Screening CCOC(=O)c1c(C)c(C(=O)NCc2ccc3c(c2)OCO3)c(C)n1C returned CYP2C19 activ 0.6, CYP2C19 inh 40, CYP2C9 inh 60*, PLAP activator 0.8 and CYP2C9 activ 0.4.
For Cc1ccc(NC(=O)Nc2cccs2)c(Cl)c1 the results were CYP2C19 activ 0.8, CYP2C19 inh 19, CYP2C9 inh 15, PLAP activator 1 and CYP2C9 activ 0.8.
Cc1nc2ccc(NC(=O)N3CCCCC3)cc2s1 was read as CYP2C19 activ 0.9, CYP2C19 inh 14, CYP2C9 inh -3, PLAP activator 1 and CYP2C9 activ 1.
Screening CC(C)(C)c1ccc(CSc2nnc(-c3ccccn3)n2Cc2ccco2)cc1 returned CYP2C19 activ 0.3, CYP2C19 inh 73*, CYP2C9 inh 93*, PLAP activator 1.7 and CYP2C9 activ 0.1.
For Cc1cc(Cl)c(S(=O)(=O)N/N=C/c2ccc3c(c2)OCO3)c(Cl)c1 the results were CYP2C19 activ 0.6, CYP2C19 inh 39, CYP2C9 inh 96*, PLAP activator 1.2 and CYP2C9 activ 0.
Screening Cc1ccc(S(=O)(=O)N2CCCC2C(=O)N2CCCCCC2)cc1 (configuration not stated) returned CYP2C19 activ 0.8, CYP2C19 inh 21, CYP2C9 inh -168, PLAP activator 1.2 and CYP2C9 activ 2.7*.
Cc1ccc(NC(=O)CN2CCN(c3ccccn3)CC2)c(Cl)c1 was read as CYP2C19 activ 0.5, CYP2C19 inh 55*, CYP2C9 inh 86*, PLAP activator 1.1 and CYP2C9 activ 0.1.
Screening Cc1oc(-c2ccccc2F)nc1CS(=O)(=O)CC(=O)N1CCOCC1 returned CYP2C19 activ 0.9, CYP2C19 inh 14, CYP2C9 inh 34, PLAP activator 0.9 and CYP2C9 activ 0.7.
C(=N\n1cncn1)/c1ccc(N2CCOCC2)cc1 was read as CYP2C19 activ 0.4, CYP2C19 inh 63*, CYP2C9 inh 39, PLAP activator 0.9 and CYP2C9 activ 0.6.
O=C(Nc1nc2c(s1)C(=O)CCC2)c1ccccc1 was read as CYP2C19 activ 0.6, CYP2C19 inh 41, CYP2C9 inh 53*, PLAP activator 0.9 and CYP2C9 activ 0.5.
For O=C(CNC(=O)Cc1ccccc1)NCC(=O)OCc1ccc(C(=O)c2ccccc2)cc1 the results were CYP2C19 activ 1, CYP2C19 inh 2, CYP2C9 inh 21, PLAP activator 1 and CYP2C9 activ 0.8.
For COc1ccc(C)cc1NC(=O)C1CCCN1S(=O)(=O)c1ccc2c(c1)CCC(=O)N2 (configuration not stated) the results were CYP2C19 activ 0.6, CYP2C19 inh 39, CYP2C9 inh -60, PLAP activator 1.5 and CYP2C9 activ 1.6.
Screening O=C1SC(c2ccccc2)=C/C1=C\N1CCCCC1 returned CYP2C19 activ 0.4, CYP2C19 inh 57*, CYP2C9 inh 41, PLAP activator 1.2 and CYP2C9 activ 0.6.
